# Hit rate of the full screen: of about 410,000 compounds, about 1,200 (0.29%) were called active. Entries that show only a call come without a potency. Roughly 2% stayed inconclusive and do not appear here. Many of the other results were omitted from the sample, so actives are more common in it than they were. Unmarked numbers belong to inactive results. The call rests on the fitted dose curve; in most records, active means well fitted activation curve with a large enough effect; inconclusive means small, poorly fitted or top-dose-only effect; inactive means flat fitted curve, though single readings scatter.
# Assay: qHTS of Nrf2 Activators; further: nearly all actives have a fitted effect of over 65% in size
# Details: AREc32 ARE-luciferase reporter (MCF7-derived line), luminescence, 24 h; series mostly up to 46.1 µM
# Excerpt: Many diseases have some form of oxidative stress injury and ties to inflammation, causing a host of problems for the patient. The antioxidant response element (ARE) plays an important role in alleviating the harmful effects of oxidative stress. The antioxidant response element (ARE) is a transcriptional regulatory element involved in the activation of genes coding for a number of antioxidant proteins and detoxifying enzymes. These enzymes work in concert to protect tissues from oxidative insults and chemical toxicities in human hepatocytes and immune cells. The protective effects of ARE activation are primarily triggered through Nrf2 (NF-E2-related factor) binding to and activating AREs. It is known that Nrf2 controls the production of over 250 antioxidant and detoxification proteins (Hu et al., 2006), thereby protecting tissues by increasing cellular antioxidant content and suppressing inflammatory signaling pathways. The transcription factor Nrf2 is a central link between oxidative chemicals, such as phenolic antioxidants and electrophilic compounds, and the activation of ARE. Nrf2 levels are constitutively low as a consequence of its interaction with Keap1, which targets its degradation (Zipper and Mulcahy, 2002). Electrophiles react with key cysteine residues in Keap1, releasing Nrf2 and allowing its translocation to the nucleus. Once within the nucleus, Nrf2 complexes with coactivators such as p300, and binds to the AREs to induce gene transcription of cytoprotective enzymes, resulting in the prevention of toxicity. Activation of Nrf2 protects tissues by increasing cellular antioxidant content and suppressing inflammatory signaling pathways. Identifying novel and potent Nrf2 activators by using the AREc32 cell line to detect ARE activation by small molecules will lead to the identification and development of probes to study protective pathways in multiple tissues. These specific probes are essential to study the ARE pathway, and eventually to determine whether this pathway does activate genes that could protect against a host of diseases, including cardiovascular diseases, obesity, diabetes, Alzheimer's, and Parkinson's disease.
# This project's aim is to identify novel and potent Nrf2 activators by using the AREc32 cell line to detect ARE activation by small molecules, which will lead to the identification and development of probes to study the ARE pathway.
# NIH Chemical Genomics Center [NCGC]
# NIH Molecular Libraries Probe Centers Network [MLPCN]
# Assay Submitter (PI): Curtis Klaassen, University of Kansas Medical Center
# 5 uL of 1000 cells/well of AREc32_Fluc cells are seeded into 1536-well plate in OPTI-MEM medium with 5% FBS. The plates are incubated overnight at 37 deg C with 5% CO2. Then through pin tool transfer, 23 nL of compounds are added to each well before a 24 hr incubation at 37 deg C with 5% CO2. After the addition of 2.5 uL of Steady-Glo. the plates are kept at RT for 30 min, before they are read on the ViewLux.
# Potency means the concentration at half of the fitted maximal effect.
SMILES,Potency,activation
Cc1ccc(CNC(=O)CSc2c3c(nc4cc(Cl)ccc24)CCCC3)cc1,inactive,
CCOC(=O)c1ccc(NC(=O)c2csc3c2CCCCC3)cc1,inactive,
COc1ccc(S(=O)(=O)c2c(Nc3cccc(Cl)c3)sc(C(=O)c3ccccc3)c2N)cc1,inactive,
COc1ccc(N2C(=O)C3C(C2=O)C(C(=O)c2ccccc2)N2CCCC32)cc1 (stereo unspecified),12.6 µM (active),
Cc1ccc(NC2=C(Cl)C(=O)OC2OC(=O)c2ccccc2C)cc1 (stereo unspecified),,0.434% [at 9.22 µM]
CCCS(=O)(=O)c1c(Nc2ccccc2C)sc(C(=O)c2ccccc2)c1N,inactive,
O=C1/C(=C/c2cccs2)CCC1C1CCCC1 (stereo unspecified),inactive,
CCCCN(CCCNC(=O)c1cc(Nc2ccccc2OC)nc2ccccc12)c1ccccc1,inactive,
Cc1ccc(-c2ccnc3nc(Sc4ncc(C(F)(F)F)cc4Cl)nn23)cc1,inactive,
CC(OC(=O)CN1C(=O)COc2ccccc21)C(=O)NCc1ccc(F)cc1 (stereo unspecified),inactive,
CN(C(=O)c1ccc2c(c1)N(Cc1cccc(Cl)c1)C(=O)c1ccccc1S2=O)C1CCCCC1 (stereo unspecified),inactive,
COc1c(Cl)cc(Cl)cc1C(=O)Nc1cccc2cccnc12,inactive,
N/C(=N\OS(=O)(=O)c1cccc([N+](=O)[O-])c1)c1ccncc1,inactive,
COc1ccc(-n2c(=O)c3ccccc3n(Cc3ccccc3Cl)c2=O)cc1,inactive,
CC(=O)N1CCN(S(=O)(=O)c2c(F)cc(F)c(Cl)c2F)CC1,11.2 µM (active),
COc1ccc(/C=C/C(=O)c2cc(Br)ccc(=O)c2O)cc1,12.6 µM (active),
O=C(Nc1cc(-c2nc3ncccc3o2)ccc1Cl)c1ccco1,6.31 µM (active),
CCN1CCN(c2cc(C)c3cc(NC(=O)c4cc(Cl)ccc4OC)ccc3n2)CC1,inactive,
Cc1cc(C)nc(NS(=O)(=O)c2ccc(NC(=O)c3cc(=O)c4ccc(C)c(C)c4o3)cc2)n1,inactive,
O=S(=O)(c1ccc(Cl)cc1)c1nnn2c1nc(NC1CCCC1)c1sccc12,inactive,
O=C(Nc1nnc(S(=O)(=O)N2CCCc3ccccc32)s1)c1cccc(F)c1,inactive,
CC(C)C(=O)Nc1nc2c(s1)CC(C(C)(C)C)CC2 (stereo unspecified),inactive,
CCCOC(=O)c1c(NC(=O)c2cc3nc(-c4ccc(OC)cc4)cc(C(F)(F)F)n3n2)sc2c1CCCC2,inactive,
S=c1[nH]nc(-c2cc(-c3ccsc3)n[nH]2)n1-c1ccccc1,8.91 µM (active),
COc1ccc(N2C(=O)CC(N3CCC(C(N)=O)CC3)C2=O)cc1 (stereo unspecified),inactive,
CCOc1ccccc1C(=O)NC1(C(F)(F)F)C(=O)Nc2c1c(=O)[nH]c(=O)n2-c1ccc(F)cc1 (stereo unspecified),inactive,

SMILES,Potency,activation
Cc1cc(C)cc(NC(=O)c2cnc3sc(N4CCCC4)nn3c2=O)c1,inactive,
O=C(OCC#CCSc1nnc(-c2ccncc2)o1)c1sc2ccccc2c1Cl,inactive,
COc1ccccc1N1CCN(S(=O)(=O)CCNC(=O)COc2ccc(F)cc2)CC1,inactive,
CC1CCC2(CC1)N=C(c1ccccc1)C(=O)N2CC(=O)Nc1ccc(F)c(Cl)c1 (stereo unspecified),inactive,
O=S(=O)(c1ccc(F)cc1)N1CCN(Cc2ccccc2C(F)(F)F)CC1,inactive,
Cc1nc(-c2ccccc2)sc1-c1nnc(C2CC2)o1,15.8 µM (active),
Cc1csc(NC(=O)Nc2ccccc2[N+](=O)[O-])n1,4.47 µM (active),
N#CC1=C(N)Oc2c(sc3ccccc23)C1c1ccco1 (stereo unspecified),3.16 µM (active),
O=C(CSc1c2c(nc3ccc(Cl)cc13)CCCC2)NCc1ccco1,11.2 µM (active),
CCOc1cc(-c2nnc(SCC(=O)NC3CCCCC3)nc2-c2ccc(OC)c(OCC)c2)ccc1OC,inactive,
CCc1cc2c(cc3c(=O)n(CC(=O)NCCc4ccc(OC)c(OC)c4)ncn32)s1,inactive,
CC1CCCCN1Cc1c(O)ccc2c(=O)c(-c3cccc(Cl)c3)c(C(F)(F)F)oc12 (stereo unspecified),inactive,
O=C(Nc1ccc(OC(F)(F)F)cc1)C1CCCN(S(=O)(=O)c2ccc(Br)s2)C1 (stereo unspecified),inactive,
COc1ccccc1CNC(=O)CCCCn1c(=O)c2ccccc2n(CC(=O)Nc2cc(Cl)ccc2C)c1=O,inactive,
CC(=O)c1nn(-c2ccc(OC(F)(F)F)cc2)nc1Nc1ccccc1,inactive,
CCC(CC)c1nnc(NC(=O)C2=COCCO2)s1,inactive,
CCCN1CCc2nc(N3CCN(C)CC3)ncc2C1,inactive,
O=C(Nc1ccccc1Cl)Nc1cccc2cccnc12,12.6 µM (active),
CC(C)c1ccc(NC(=O)C2CCN(c3nc(-c4ccc(C(C)C)cc4)no3)CC2)cc1,inactive,
CCOC(=O)c1cccc(NC(=O)c2cc(CN3CCCC3)on2)c1,inactive,
CCCNC(=O)C1CCC(Cn2c(=O)c3sccc3n(Cc3ccccc3F)c2=O)CC1 (stereo unspecified),inactive,
O=C(/C=C/c1ccc2c(c1)OCCO2)c1ccc(O)cc1,5.01 µM (active),
O/N=C(\c1ccc2c(c1)OCCO2)C1CCCCC1,inactive,
CCn1nc(NC(=O)c2ccco2)c2cc3ccc(C)cc3nc21,inactive,
O=C1/C(=C\c2ccc(O)cc2)CCC1CNc1ccc(Cl)cc1 (stereo unspecified),11.2 µM (active),
CCOc1ccc(CC(=O)NCCc2csc3nc(-c4ccccc4F)nn23)cc1,inactive,

SMILES,Potency,activation
c1ccc(Cc2c(-c3ccco3)nc3c4ccccc4ccn23)cc1,6.31 µM (active),
COc1cccc(C(c2c(O)cc(C)n(Cc3ccco3)c2=O)N2CCN(c3ccccc3)CC2)c1 (stereo unspecified),inactive,
CCCc1nc2c3ccccc3ccn2c1Cc1ccccc1C(F)(F)F,inactive,
COc1ccc(-n2ccnc(NCCc3ccc(Cl)cc3)c2=O)cc1OC,inactive,
Nc1c(C(=O)c2cccs2)sc2nsc(SCCN3CCCCC3)c12,10 µM (active),
CCSc1ncc(Cl)c(C(=O)Nc2c(C(=O)c3ccccc3)oc3ccccc23)n1,inactive,
CCOc1ccc(-n2c(SCC(=O)NCc3ccccc3)nc3n[nH]c(C)c3c2=N)cc1,inactive,
CCn1c2ccccc2c2nnc(N3CCN(c4cc(C)ccc4C)CC3)nc21,inactive,
COc1ccc2c(Cl)c(-c3nnco3)sc2c1,inactive,
Cc1n[nH]c(=O)n1-c1ccc(Oc2ccccc2)cc1,inactive,
CCOC(=O)c1c(C)oc2nc(C)nc(Nc3ccc(CC)cc3)c12,inactive,
COc1ccc(-c2nc3scc(CCNS(=O)(=O)c4cc(F)ccc4OC)n3n2)cc1OC,inactive,
S=c1[nH]nc(-c2ccco2)n1/N=C/c1ccccc1,10 µM (active),
CCS(=O)(=O)N1CCN(C(=O)c2cccs2)CC1,inactive,
CCCNC(=O)CCC(=O)N1Cc2ccccc2Oc2ncccc21,inactive,
CCOc1ccc2nc(N3CCCC(C(=O)Nc4cc(C)ccc4C)C3)sc2c1 (stereo unspecified),inactive,
Brc1ccccc1C1N=C(c2ccccc2)NO1 (stereo unspecified),6.31 µM (active),
CNc1ccc(-c2nc(-c3ccco3)no2)cc1[N+](=O)[O-],1.41 µM (active),
Cc1ccc(-c2nnc(SCC(=O)NCc3ccccc3)nc2-c2ccc(C)cc2)cc1,inactive,
O=S(=O)(c1ccc(C2CCCCC2)cc1)N1CCN(c2ccc(Cl)c(Cl)c2)CC1,inactive,
CCOC(=O)c1c(C)[nH]c(C)c1S(=O)(=O)N1CCC(C(=O)Nc2ccc(C)c(Cl)c2)CC1,inactive,
CC(C)(C)c1ccc(C(=O)N2CCC(c3nc(-c4ccc(S(=O)(=O)N5CCCC5)cc4)no3)CC2)cc1,inactive,
O=S(=O)(c1ccc2nc(NCc3ccccc3Cl)ccc2c1)N1CCCCC1,inactive,
COC(=O)c1sccc1NC(=O)c1csc2c1CCCC2,11.2 µM (active),
c1ccc(CSc2nnc(-c3ccco3)c(-c3ccco3)n2)cc1,12.6 µM (active),
Cc1ccccc1OCC(=O)Nc1c(C(=O)Nc2ccccc2F)oc2ccccc12,inactive,

SMILES,Potency,activation
CCOc1cccc(/C=C/c2ccc3ccccc3n2)c1OC(C)=O,inactive,
COc1ccc(Br)cc1CN(C)CC(=O)Nc1cc([N+](=O)[O-])ccc1OC,inactive,
O=C(Nc1ccc2ccccc2c1[N+](=O)[O-])c1ccccc1,14.1 µM (active),
O=C(Nc1cccc(Cl)c1)c1csnn1,inactive,
Cc1cccc(OCC(=O)N(Cc2ccc(C(C)C)cc2)Cc2ccco2)c1C,inactive,
CCOc1ccc(CCNC(=O)c2csc3c2CCCCC3)cc1,inactive,
COc1cccc(C(=O)N(Cc2cccc(Cl)c2)Cc2ccco2)c1,inactive,
Cc1cc2nc(-c3ccc(NC(=O)c4cc5ccccc5o4)cc3)oc2cc1C,inactive,
O=C1CSC2(C(=O)N(Cc3ccccc3)c3ccccc32)N1c1cccc(F)c1 (stereo unspecified),inactive,
COc1ccc(-c2nc3c4ccccc4n(CC(=O)Nc4ccc(C(C)=O)cc4)c(=O)n3n2)cc1,inactive,
COC(=O)Cn1c(O)c(N=NC(=O)OC)c2ccccc21,inactive,
Cc1ccc(Cc2c(-c3ccco3)nc3ccc(Cl)cn23)cc1,12.6 µM (active),
CCOC(=O)c1ccc(CSc2nnc3cc(C)c4ccccc4n23)cc1,inactive,
O=C(c1ccncc1)N1CCN(S(=O)(=O)c2cccc([N+](=O)[O-])c2)CC1,inactive,
O=C(/C=C/c1cccc([N+](=O)[O-])c1)OCC(=O)N1CCOCC1,inactive,
COc1ccc(Cl)cc1S(=O)(=O)N1CCC(c2ccncc2)CC1,inactive,
O=C1OC(OC(=O)c2ccccc2Br)C(N2CCOCC2)=C1Cl (stereo unspecified),inactive,
CCc1ccc2oc(-c3ccc(C)c(NC(=O)/C=C/c4ccco4)c3)nc2c1,inactive,
C=CCSc1nnc2c(n1)-c1cccc3cccc-2c13,12.6 µM (active),
Cc1nc(-c2ccccc2)sc1-c1nc(-c2ccccc2)ncc1S(=O)(=O)c1ccccc1,inactive,
CCOC(=O)c1ccc(N2C(=O)c3[nH]nc(-c4ccccc4)c3C2c2ccc(C(C)C)cc2)cc1 (stereo unspecified),inactive,
Cc1nc(N)sc1-c1ccccc1,inactive,
CC(C)(C)OC(=O)N1CCC(c2c(C(=O)N3CCc4ccccc4C3)cnn2-c2ccc(F)cc2)CC1,inactive,

# From PubChem BioAssay AID624171 (National Center for Advancing Translational Sciences (NCATS), 2012)
